# Assay results taken from PubChem BioAssay (NCATS).
# Inconclusive results are not listed. Entries that show only a call come without a potency. Active and inactive are the calls of the source. Calls come from the whole dose curve; as a rule, active = well fitted curve in the direction sought with a large enough effect; inconclusive = small, poorly fitted or top-dose-only effect, or another doubt; inactive = no such curve, though single readings can be large; an effect the other way counts as inactive or inconclusive.
# Key:
# [1] = molecular target: Glutathione peroxidase 1 (Homo sapiens) (UniProt P07203); assay: Primary qHTS Assay for Inhibitors of Recombinant Selenoprotein Glutathione Peroxidase 1 (GPX1) (AID 1845191); note: nearly all actives have a fitted effect of over 65% in size
# Chain of Glutathione peroxidase 1 (Homo sapiens) (P07203 whole entry, looked up): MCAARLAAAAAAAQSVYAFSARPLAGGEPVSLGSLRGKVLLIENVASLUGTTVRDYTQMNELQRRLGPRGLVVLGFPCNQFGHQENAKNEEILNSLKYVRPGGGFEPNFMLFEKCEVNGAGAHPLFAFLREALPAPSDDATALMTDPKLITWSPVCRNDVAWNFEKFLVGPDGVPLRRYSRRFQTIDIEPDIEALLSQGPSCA
# In short: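 Recombinant GPX1 (10 nM final) was preincubated with compound for 30 min at room temperature, then reacted with 1 mM GSH, 0.5 mM CHP, 0.5 mM NADPH and 100 nM glutathione reductase; NADPH fluorescence (340/450 nm) was read at 0 and 15 min.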
# [2] = molecular target: Phospholipid hydroperoxide glutathione peroxidase GPX4 (Homo sapiens) (UniProt P36969); assay: Primary qHTS Assay for Inhibitors of Recombinant Selenoprotein Glutathione Peroxidase 4 (GPX4) (AID 1845192); note: nearly all actives have a fitted effect of over 65% in size
# Chain of Phospholipid hydroperoxide glutathione peroxidase GPX4 (Homo sapiens) (P36969 whole entry, looked up): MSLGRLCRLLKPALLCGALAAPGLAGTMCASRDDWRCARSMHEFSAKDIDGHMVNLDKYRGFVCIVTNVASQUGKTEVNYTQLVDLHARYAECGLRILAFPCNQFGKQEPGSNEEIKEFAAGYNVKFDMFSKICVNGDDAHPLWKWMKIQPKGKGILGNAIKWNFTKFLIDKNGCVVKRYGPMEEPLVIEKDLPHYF
# In short: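 GR-coupled readout: 100 nM GR, 1 mM GSH, 0.5 mM NADPH; NADPH fluorescence (ex 340/em 450 nm) read at t=0 and after 15 min RT. GPX4 200 nM, preincubated 30 min with compound; substrate 0.5 mM CHP.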
# [3] = molecular target: Luciferin 4-monooxygenase (Photinus pyralis) (UniProt P08659); assay: Primary firefly luciferase (FLuc) qHTS assay for identification of artifact compounds. (AID 1845220); settings: outcome: dose series up to 54.1 µM; note: series mostly up to about 54 µM; nearly all actives have a fitted effect of over 60% in size
# In short: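 Reaction readout was CCD-imaged luminescence, taken 5 min after adding 10 nM purified firefly enzyme to compound-treated wells holding 10 uM luciferin and ATP in pH 7.6 buffer.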
# [4] = Primary fluorescence-based thiol-reactive (MSTI) qHTS assay for identification of artifact compounds. (AID 1845221);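 note: series mostly up to about 54 µM; thiol-reactive compounds lower the probe fluorescence signal; nearly all actives have a fitted effect of over 65% in size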
# In short: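 Thiol-reactive compounds detected by quenching of 4 uM MSTI fluorescence (525/598 nm) after 1 h room-temperature dark incubation in PBS pH 7.4, 2% DMSO. qHTS titration; percent inhibition Hill-fitted against Acetyl-MSTI/MSTI controls.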
# [5] = system: Nanoluciferase (engineered Oplophorus gracilirostris luciferase); assay: Primary Nanoluciferase (NLuc) qHTS assay for identification of artifact compounds. (AID 1845222);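 note: NLuc secreted into diluted conditioned medium of S16 cells; series mostly up to about 54 µM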
# In short: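 Concentration-response data were obtained by luminescence after 5 min with Nano-Glo substrate at 1:100. The enzyme was diluted S16 NLuc-expressing cell medium, preincubated with compound for 15 min at RT. Curves were fitted with a 4-parameter Hill model.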
# [6] = Primary redox qHTS assay for identification of artifact compounds. (AID 1845223)
# In short: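 Amplex Red (25 uM) and HRP (250 mU/mL) in HBSS, with compounds for 15 min, then 250 uM DTT for 30 min, room temperature, dark. Fluorescence 525/598 nm read; normalized to DMSO and 10 uM DA3003; Hill fit.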
structure (smiles),measurement,setting,value
O=C1[C@H](CC[C@H](O)c2ccc(F)cc2)[C@@H](c2ccc(O)cc2)N1c1ccc(F)cc1,Potency,[1],inactive
same,Potency,[2],inactive
same,outcome,[3],inactive
same,outcome,[4],inactive
same,outcome,[5],inactive
same,outcome,[6],inactive
CN(Cc1ccc(C(C)(C)C)cc1)Cc1cccc2ccccc12,Potency,[1],inactive
same,Potency,[2],inactive
CC[C@]12CCCN3CCc4c(n(c5ccccc45)C(=O)C1)[C@@H]32,Potency,[1],inactive
same,Potency,[2],inactive
same,outcome,[3],inactive
same,outcome,[4],inactive
same,outcome,[5],inactive
same,outcome,[6],inactive
N[C@H](C(=O)O)[C@@H](O)c1ccc(O)c(O)c1,Potency,[1],inactive
same,Potency,[2],inactive
CC(C)(C)NC[C@H](O)COc1cccc2c1CCCC2=O,Potency,[1],inactive
same,Potency,[2],inactive
CC1=C(C(=O)O)N2C(=O)[C@@H](NC(=O)[C@H](N)c3ccccc3)[C@H]2SC1,Potency,[2],inactive
CCCCCN=C(N)N/N=C/c1c[nH]c2ccc(OC)cc12,Potency,[1],inactive
same,Potency,[2],inactive
C=CCN1CCc2nc(N)sc2CC1,Potency,[2],inactive
Oc1ccc(Cl)cc1Cc1cc(Cl)ccc1O,Potency,[2],inactive
O[C@@H](c1cc(C(F)(F)F)nc2c(C(F)(F)F)cccc12)[C@H]1CCCCN1,Potency,[1],inactive
same,Potency,[2],inactive
CC(C)[C@@H]1CC[C@@H](C)CC1=O,Potency,[1],inactive
same,Potency,[2],inactive
CC(=O)O[C@]1(C(C)=O)CC[C@H]2[C@@H]3C=C(C)C4=CC(=O)CC[C@]4(C)[C@H]3CC[C@@]21C,Potency,[1],inactive
same,Potency,[2],inactive
CCCCCCCCCCCCCC(=O)OC(C)C,Potency,[1],inactive
same,Potency,[2],inactive
CC(=O)OCC(=O)[C@H]1CC[C@H]2[C@@H]3CCC4=CC(=O)CC[C@]4(C)[C@H]3CC[C@]12C,Potency,[1],inactive
same,Potency,[2],inactive
CCCCC(CC)CN1CN(CC(CC)CCCC)CC(C)(N)C1 (stereo not given),Potency,[1],inactive
same,Potency,[2],inactive
